Experimental findings from PubChem BioAssay are described below.

Experiment [1] is described as follows: compounds binding Alexa647 anti-His antibody – biochemical, small-molecule microarray, 635 nm fluorescence, artefact control for SMM control protein annotation, primary screen (AID 1128).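 Note: score merges feature fluorescence with signal-to-noise for each printed compound spot.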 Particulars: higher = more signal.
For experiment [2], the system named is Human papillomavirus type 1a E7 protein (residues 1-88). The experiment is described as follows: HPV1a E7 small-molecule binders, primary screen, biochemical, small-molecule microarray, residues 1-88, 635 nm (AID 1129). Particulars: small-molecule microarray binding, fluorescence 635 nm; higher = more signal.
For experiment [3], the target named is Focal adhesion kinase 1 (Homo sapiens) (UniProt Q05397). The experiment in a line: PTK2 protein binding on printed compound slides – biochemical, small-molecule microarray, 635/667 nm fluorescence, BSA, DTT, primary screen (AID 1130).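 Note: composite of spot emission at 667 nm and signal to noise over triplicate slides.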 The settings on record: 635 nm fluorescence, higher = more signal.
Focal adhesion kinase 1 (Homo sapiens), sequence (Q05397 whole entry, looked up): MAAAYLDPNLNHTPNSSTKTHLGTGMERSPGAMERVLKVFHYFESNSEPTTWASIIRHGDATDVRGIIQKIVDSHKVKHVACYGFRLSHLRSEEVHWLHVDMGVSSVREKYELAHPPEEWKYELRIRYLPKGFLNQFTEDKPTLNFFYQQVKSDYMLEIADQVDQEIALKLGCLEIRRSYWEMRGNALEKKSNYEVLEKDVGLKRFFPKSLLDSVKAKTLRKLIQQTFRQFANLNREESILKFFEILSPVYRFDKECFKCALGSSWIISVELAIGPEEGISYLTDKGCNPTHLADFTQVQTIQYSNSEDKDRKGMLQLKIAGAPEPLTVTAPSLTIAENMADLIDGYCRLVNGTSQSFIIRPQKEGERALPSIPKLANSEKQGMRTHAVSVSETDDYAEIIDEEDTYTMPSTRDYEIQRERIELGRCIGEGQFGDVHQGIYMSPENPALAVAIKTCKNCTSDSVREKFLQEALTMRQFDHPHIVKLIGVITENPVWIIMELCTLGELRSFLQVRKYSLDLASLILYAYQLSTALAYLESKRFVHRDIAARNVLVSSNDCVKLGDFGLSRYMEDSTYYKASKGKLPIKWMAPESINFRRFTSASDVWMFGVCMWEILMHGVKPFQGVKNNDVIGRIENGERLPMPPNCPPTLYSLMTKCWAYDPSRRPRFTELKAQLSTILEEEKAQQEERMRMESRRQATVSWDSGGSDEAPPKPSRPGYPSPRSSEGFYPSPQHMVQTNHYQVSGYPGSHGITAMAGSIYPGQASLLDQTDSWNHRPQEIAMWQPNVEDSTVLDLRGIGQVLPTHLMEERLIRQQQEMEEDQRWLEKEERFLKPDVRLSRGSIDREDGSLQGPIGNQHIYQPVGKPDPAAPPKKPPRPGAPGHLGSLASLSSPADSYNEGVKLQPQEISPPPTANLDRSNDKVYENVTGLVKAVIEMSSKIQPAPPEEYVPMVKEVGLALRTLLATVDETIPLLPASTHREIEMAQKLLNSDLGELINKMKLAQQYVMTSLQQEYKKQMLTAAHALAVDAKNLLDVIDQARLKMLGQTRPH
The subject of experiment [4] is Fibrinogen (Alexa647-labelled). The experiment in a line: Alexa647-fibrinogen binding to printed small molecules – biochemical, small-molecule microarray, 635/667 nm fluorescence, artefact control for SMM control-protein annotation, profiling panel (AID 1131).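 Note: z-score merges 667 nm fluorescence with per-spot signal-to-noise over triplicate slides.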 Particulars: fibrinogen-A647 binding fluorescence, higher = more signal.
Experiment [5] addresses Follistatin (Homo sapiens) (UniProt P19883). The experiment in a line: FST protein binding to printed compounds – biochemical, small-molecule microarray, 635/667 nm fluorescence, primary screen (AID 1132). The settings on record: 635 nm fluorescence, higher = more signal.
Experiment [6] addresses Fibroblast growth factor 2 (Homo sapiens) (UniProt P09038). The experiment in a line: basic fibroblast growth factor binding to printed compounds – biochemical, small-molecule microarray, 635/667 nm fluorescence, primary screen (AID 1133). The settings on record: FGF2, fluorescence 635/667, higher = more signal.
Experiment [7] in a line: JC-1 mitochondrial potential readout, lung cancer cells – cell-based, A549, JC-1 fluorescence, basal, 24 h, 100 nL, profiling panel (AID 1138).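 Note: A549 lung adenocarcinoma cells under basal conditions with no added stimulus; test concentration not given here.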 The settings on record: higher = more signal.
Experiment [8] concerns Lefty1. The experiment is described as follows: Lefty1 protein binding to printed compounds – biochemical, small-molecule microarray, 635/667 nm fluorescence, primary screen (AID 1139). Particulars: fluorescence 635/667, higher = more signal.
The test system of experiment [9] is wheat germ agglutinin (Triticum aestivum), Alexa647-labelled. The experiment is described as follows: Alexa647-WGA lectin binding to printed small molecules – biochemical, small-molecule microarray, 635/667 nm fluorescence, artefact control for SMM control-protein annotation, profiling panel (AID 1140).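 Note: score merges 667 nm feature emission with signal to noise over triplicate slides.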 The settings on record: WGA-A647 binding, 635 nm fluorescence, higher = more signal.

The target in experiment [10] is Luciferin 4-monooxygenase (Photinus pyralis) (UniProt P08659). The experiment in a line: inhibition of purified Photinus pyralis luciferase – biochemical, luminescence, purified enzyme, 2006 set, primary screen (AID 1141).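 Note: cell-free assay with purified firefly luciferase at 100 ng per well in PBS; test concentration not given here.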 Particulars: purified firefly luciferase, SteadyGlo luminescence, 30 min; higher = more signal, called active from +8 up or from −8 down.
Luciferin 4-monooxygenase (Photinus pyralis), sequence (P08659 whole entry, looked up): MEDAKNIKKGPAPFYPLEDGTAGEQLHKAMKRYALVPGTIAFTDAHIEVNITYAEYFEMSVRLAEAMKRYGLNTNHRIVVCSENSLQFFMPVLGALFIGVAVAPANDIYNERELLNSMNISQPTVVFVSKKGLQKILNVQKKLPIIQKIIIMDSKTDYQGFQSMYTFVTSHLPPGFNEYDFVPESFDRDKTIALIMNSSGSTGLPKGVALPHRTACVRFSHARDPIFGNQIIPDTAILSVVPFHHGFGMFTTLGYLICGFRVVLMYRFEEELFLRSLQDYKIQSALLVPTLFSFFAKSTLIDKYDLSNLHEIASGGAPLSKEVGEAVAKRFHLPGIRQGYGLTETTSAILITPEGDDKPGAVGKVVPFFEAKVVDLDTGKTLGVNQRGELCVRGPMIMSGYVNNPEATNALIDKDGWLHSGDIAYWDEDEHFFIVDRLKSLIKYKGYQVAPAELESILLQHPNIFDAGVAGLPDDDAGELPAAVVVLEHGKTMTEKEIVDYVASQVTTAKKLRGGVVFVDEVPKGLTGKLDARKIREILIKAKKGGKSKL
In experiment [11] the test system is Wnt5a (protein binding on small-molecule microarray). The experiment is described as follows: small molecules binding Wnt5a protein – biophysical, small-molecule microarray, 635/667 nm fluorescence, primary screen (AID 1142).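 Note: fluorescence read at 667 nm with signal to noise per printed feature.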 The settings on record: 635 nm fluorescence, higher = more signal.
The nature of experiment [12]: ATP-based viability of Huh7 replicon cells – cell-based, CellTiter-Glo luminescence, basal, 48 h, cytotoxicity control for HCV replication inhibitor project, primary screen (AID 1143).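 Note: Huh7 hepatoma cells carrying a hepatitis C replication reporter with no stimulus; test concentration not given here.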 The settings on record: higher = more signal, called active from +8 up or from −8 down. A general note: A replicon is a self-replicating genome or part of one, used to study replication in cells.

Experiment [13] in a line: Pseudomonas biofilm growth suppression – PAO1 strain, BacTiter-Glo luminescence, LB-PBS, primary screen (AID 1144). The settings on record: P. aeruginosa PAO1 biofilm, 12 h, higher = more signal.
Experiment [14] in a line: basal CRE-LacZ reporter activity in PC12 – cell-based, unstimulated, primary screen (AID 1145). Particulars: no forskolin, luminescence, 4.5 h, higher = more signal, called active from +8 up or from −8 down.
The nature of experiment [15]: forskolin-driven CRE-LacZ activity in PC12 – cell-based, CRE-LacZ reporter, forskolin-stimulated, primary screen (AID 1146).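 Note: PC12 cells with 6xCRE LacZ reporter stimulated by forskolin 10 µM; beta-galactosidase reporter signal reflecting CREB driven transcription.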 The settings on record: luminescence, 4.5 h, higher = more signal, called active from +8 up or from −8 down.
Experiment [16] concerns the target Streptavidin (Streptomyces avidinii) (UniProt P22629). The experiment in a line: compounds binding control protein streptavidin – biophysical, small-molecule microarray, 635/667 nm fluorescence, artefact control for SMM compound annotation, primary screen (AID 1147).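 Note: signal reflects streptavidin binding to arrayed compounds as a control protein.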 The settings on record: higher = more signal.
A short description of experiment [17]: probe aInhba binding on compound microarray – biochemical, small-molecule microarray, 635/667 nm fluorescence, primary screen (AID 1148).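 Note: score merges 667nm spot fluorescence with signal-to-noise for antibody binding to printed compounds.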 Particulars: higher = more signal.
The target of experiment [18] is Torsin-1A (Homo sapiens) (UniProt O14656). The experiment in a line: TOR1A wild-type binding on microarray – cell lysate, small-molecule microarray, lysate, 635/667 nm, primary screen (AID 1149). Particulars: COS7 hTOR1A-WT lysate, 635 nm fluorescence, higher = more signal.
Torsin-1A (Homo sapiens), sequence (O14656 whole entry, looked up): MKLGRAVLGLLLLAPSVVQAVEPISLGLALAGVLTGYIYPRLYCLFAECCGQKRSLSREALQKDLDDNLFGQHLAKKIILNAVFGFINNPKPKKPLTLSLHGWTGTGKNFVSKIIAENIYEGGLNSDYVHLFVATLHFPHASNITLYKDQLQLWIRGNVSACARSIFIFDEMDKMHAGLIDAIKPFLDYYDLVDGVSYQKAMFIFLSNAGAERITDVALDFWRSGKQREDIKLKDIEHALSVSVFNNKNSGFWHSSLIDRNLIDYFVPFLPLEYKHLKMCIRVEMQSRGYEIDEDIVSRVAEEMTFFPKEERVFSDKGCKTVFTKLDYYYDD
For experiment [19] the target is unchanged. The experiment in a line: torsin A mutant lysate binding on microarrays – cell lysate, small-molecule microarray, COS7 lysate, 635/667 nm fluorescence, primary screen (AID 1150).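 Note: score pools 667 nm emission and signal to noise measuring lysate protein binding.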 Particulars: COS7 hTOR1A mutant lysate, 635 nm fluorescence, higher = more signal.
Experiment [20] concerns Sonic hedgehog protein (Shh). The experiment in a line: Sonic hedgehog microarray binding compounds – biochemical, small-molecule microarray, 635/667 nm fluorescence, primary screen (AID 1151).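 Note: Shh protein binding to compounds spotted on small-molecule microarray slides; score combines spot fluorescence intensity with signal-to-noise across triplicate slides.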 Particulars: 635 nm fluorescence, higher = more signal.

Molecules are shown by their SMILES. The source made the active and inactive calls. Unless noted, the rule behind the calls is not given here.

Streptavidin (Streptomyces avidinii), sequence (P22629 whole entry, looked up): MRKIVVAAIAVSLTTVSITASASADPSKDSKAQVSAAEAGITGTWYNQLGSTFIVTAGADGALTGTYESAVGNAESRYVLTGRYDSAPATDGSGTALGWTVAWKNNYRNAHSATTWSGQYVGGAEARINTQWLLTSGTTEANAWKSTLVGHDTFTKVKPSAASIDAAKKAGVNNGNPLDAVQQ
Fibroblast growth factor 2 (Homo sapiens), sequence (P09038 whole entry, looked up): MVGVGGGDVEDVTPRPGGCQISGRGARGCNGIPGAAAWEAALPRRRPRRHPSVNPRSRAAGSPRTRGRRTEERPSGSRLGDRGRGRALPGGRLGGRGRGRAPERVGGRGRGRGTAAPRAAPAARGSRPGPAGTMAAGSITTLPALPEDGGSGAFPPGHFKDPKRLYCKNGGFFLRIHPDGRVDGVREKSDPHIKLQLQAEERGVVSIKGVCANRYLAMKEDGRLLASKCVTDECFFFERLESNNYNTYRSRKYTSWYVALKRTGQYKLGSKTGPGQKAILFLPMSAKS
Follistatin (Homo sapiens), sequence (P19883 whole entry, looked up): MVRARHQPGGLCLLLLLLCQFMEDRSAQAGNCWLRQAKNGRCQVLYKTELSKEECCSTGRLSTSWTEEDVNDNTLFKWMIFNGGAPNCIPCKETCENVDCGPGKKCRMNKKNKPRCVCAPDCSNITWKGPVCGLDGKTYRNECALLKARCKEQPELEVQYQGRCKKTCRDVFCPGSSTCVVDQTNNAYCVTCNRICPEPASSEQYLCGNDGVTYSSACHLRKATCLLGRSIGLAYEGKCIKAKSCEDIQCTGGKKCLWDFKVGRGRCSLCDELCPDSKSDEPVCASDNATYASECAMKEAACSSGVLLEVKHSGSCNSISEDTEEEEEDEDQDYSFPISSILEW

On to `CC1CC/C=C\[C@H]2OC34C=CCN(Cn5nnc6ccccc65)C(=O)[C@H]3N(C(CO)C(C)C)C(=O)[C@@H]4C2C(=O)O1` (stereo not given in full), for which the composite z-score was 1.63 in [1]; 0.19 in experiment [2]; 0.0406 in experiment [3]; 0.422 in experiment [4]; -0.311 in [5]; -0.464 in experiment [6]. The composite z-score is -0.2 in [8]; 1.09 in experiment [9]; -0.347 in experiment [11]; -0.24 in experiment [16]; -0.159 in experiment [17]; -1.45 in experiment [18]. Further, the values for the composite z-score in experiment [19] and in experiment [20] were -1.12 and 0.627, respectively. Moreover, the z-score in experiment [7] was -0.408; in [10], 0.178 (inactive); in [12] it was 0.154 (inactive); in experiment [13] it was -0.246 (inactive); in experiment [14] it was -1.03 (inactive); in [15], -1.05 (inactive).
Take `O=C1C2C=CC(C(O)C3CCCCC3)N(Nc3ccc([N+](=O)[O-])cc3)C2C(=O)N1c1ccccc1` (stereo not given): the composite z-score in experiment [1] was 3.32; in experiment [2], 1.21; in experiment [3] it was 0.539; in [4], 0.959; in [5], -0.647; in [6] it was -1.58. Moreover, the composite z-score in experiment [8] was -0.153; in experiment [9] it was 0.823; in [11], -0.457; in experiment [16], 0.48; in [17], -0.213; in experiment [18] it was -0.465. Also, the composite z-score is -0.199 in [19] and -1.09 in [20]. Also, the z-score in [7] was -1.72; in experiment [10] it was 0.618 (inactive); in experiment [12], -0.415 (inactive); in [13], -0.998 (inactive); in experiment [14], 0.537 (inactive); in [15], 1.13 (inactive).
On to `C=CCN1C(=O)[C@]2(O[C@H](CCO)[C@@H]([Si](C)(C)c3ccc(OC)cc3)[C@@H]2C)c2cc(N3C(=O)c4cccc5cccc3c45)ccc21`, for which the composite z-score in experiment [1] was 0.987; in experiment [2] it was 0.98; in experiment [3] it was 1.05; in experiment [4], 0.541; in experiment [5], 0.644; in experiment [6] it was 0.65. Besides, the composite z-score in [8] is 0.777; in [9], 0.393; in [11] it was -0.0476; in experiment [16], 0.487; in [17] it was 0.0214; in experiment [18], 1.13. Also, the results for the composite z-score in experiment [19] and in [20] were 0.0015 and 1.84, respectively. Besides, the z-score was -0.855 in [7]; -0.225 (inactive) in experiment [10]; -7.91 (inactive) in [12]; 0.00752 (inactive) in experiment [13]; 23.5 (active) in experiment [14]; -2.47 (inactive) in [15].
Regarding `CS(=O)(=O)CCOC(=O)C1=CC(CCCO)=CC(c2ccc(CN3CCCC3)cc2)N(Cc2cc3c(cc2Br)OCO3)C=C1C(=O)OCCS(C)(=O)=O` (stereo not given), the composite z-score was determined as 2.28 in experiment [1]; 0.712 in [2]; 0.0113 in experiment [3]; 0.971 in [4]; 0.694 in experiment [5]; 0.382 in experiment [6]. Also, the composite z-score in experiment [8] worked out at 0.666; in experiment [9] it was 0.914; in [11], 0.592; in experiment [16] it was 1.5; in experiment [17], 0.229; in experiment [18], 2.09. Moreover, the composite z-score in experiment [19] came to 2.13; in experiment [20], 0.404. For the same compound, the z-score was 3.39 in experiment [7]; -1.78 (inactive) in experiment [10]; -0.277 (inactive) in [12]; 0.814 (inactive) in [13]; 4.06 (inactive) in experiment [14]; -1.45 (inactive) in experiment [15].
In the case of `CC(C)C[C@@H]1NC(=O)[C@H]2C[C@@H](C(=O)NCCCCCCN(C)C)[C@@H](c3ccc(O)cc3)N2C1=O`, the composite z-score in [1] is 2.44; in experiment [2], 0.977; in experiment [3], 0.34; in experiment [4], 0.357; in experiment [5], 1.35; in experiment [6] it was 1.29. The composite z-score was 1.19 in experiment [8]; 0.115 in experiment [9]; 0.836 in [11]; 0.189 in experiment [16]; -0.147 in experiment [17]; 1.47 in [18]. For the same compound, the composite z-score is 1.52 in experiment [19] and 1.97 in [20]. Also, the z-score was -0.0361 in [7]; -0.263 (inactive) in [10]; -0.29 (inactive) in [12]; -0.041 (inactive) in experiment [13]; -0.398 (inactive) in experiment [14]; 0.425 (inactive) in [15].
